Insulin prom inh – TRM-6 insulin promoter activity inhibition; TRM-6 cells (human fetal islet line), insulin promoter-eGFP reporter, imaging; reporter expression induced with tamoxifen; inhibition, % at 2 µM; 0.9% of 130,000 active; AID 1273;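 active = inhibition above the mean plus 3 SD, with well images judged a real hit on visual review, cut at about 60% in these data, passing the limit was not always enough; inconclusive = inhibition over the cutoff but images rejected on review; inactive = inhibition not above the cutoff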
SDO1 yeast rescue – compounds rescuing growth of sdo1-depleted yeast, bone marrow failure model; 0.21% of 140,000 active; z-score at 10 µM; S. cerevisiae sdo1-depleted JHY4D growth rescue, OD600 30 h; active compounds read high; pdr5 snq2 efflux-pump mutant strain;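 active = z-score above 3 at both the 24 hr and the 30 hr optical density reads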;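 also: z-score against mean and SD of all compound wells on the same plate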
Measles CPE – protection of cells from measles virus; protection (pct of control), % at 4 µM; AID 841; Measles virus-infected cells, CPE protection, absorbance; 1.5% of 140,000 active; in the data active = protection mostly above about 24%, no sharp cut-off; inactive = mostly below about 26%
ROMK mod – modulators of human ROMK potassium channel. B-score at 10 µM. Tet-inducible ROMK, thallium flux fluorescence; actives lie on both sides. 2% of 130,000 active. AID 1918. P48048;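 active = signal ratio slope over the read window, or its plate-corrected B-score, at least 3 SD from the plate mean, either direction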;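 also: B-score of the F/F0 ratio slope over 7 to 12 s after thallium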
Target sequence (P48048 whole entry, looked up): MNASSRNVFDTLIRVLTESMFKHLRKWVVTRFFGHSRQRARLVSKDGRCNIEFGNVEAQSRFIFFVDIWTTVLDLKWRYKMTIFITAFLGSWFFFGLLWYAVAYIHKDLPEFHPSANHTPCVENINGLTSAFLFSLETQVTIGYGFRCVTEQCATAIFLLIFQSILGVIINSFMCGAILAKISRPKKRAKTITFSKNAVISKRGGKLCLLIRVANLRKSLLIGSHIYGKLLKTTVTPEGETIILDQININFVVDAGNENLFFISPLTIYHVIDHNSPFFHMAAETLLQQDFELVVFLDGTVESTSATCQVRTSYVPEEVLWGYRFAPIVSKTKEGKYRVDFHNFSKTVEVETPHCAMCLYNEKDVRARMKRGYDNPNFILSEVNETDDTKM
ROMK hit retest – retested hit modulating human ROMK potassium channel | AID 1917 | ROMK thallium flux, fluorescence ratio; active compounds read low | shares compounds with ROMK mod | normalized thallium flux (F/F0 slope) at 10 µM | 54% of 3,000 active;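 active = Flux at 10 µM at least 3 SD below or above vehicle control mean in one or both replicates; inconclusive = no clear call, values can overlap the other calls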
* hit, by the source's call. Only some compounds are listed: those with a hit (about 3% of all), similar ones and a draw of the others.

What do the screens show for `CCN(CC)S(=O)(=O)c1cc(NC(=O)COC(=O)c2ccc(NC(=O)CC#N)cc2)ccc1C`?
Insulin prom inh: -20; ROMK mod: 0.87

Results for c1ccc(N2CCOCCOCCOCCOCCOCC2)cc1 ?
ROMK mod: -6.7*; ROMK hit retest: 0.085

What do the screens show for `COc1ccc(N(C(=O)/C=C/C(=O)Nc2cc(C)on2)C(C(=O)NC2CCCC2)c2ccccc2C)cc1` (configuration not stated)?
Insulin prom inh: 32; SDO1 yeast rescue: 0.21; Measles CPE: 19; ROMK mod: -6.4*; ROMK hit retest: 0.057*

Results for COc1ccc(-c2noc(CCC(=O)Nc3nc4ccccc4s3)n2)cc1 ?
Insulin prom inh: -47; SDO1 yeast rescue: 0.44; Measles CPE: 21; ROMK mod: 0.13

How did O=C(N/N=C/c1ccc2c(c1)OCO2)c1ccc(COc2cccc3cccnc23)cc1 do in these assays?
Insulin prom inh: 11; ROMK mod: -0.099

What do the screens show for `O=C(NCCc1ccccc1)C(=O)NN=C1CCCC1`?
Insulin prom inh: -21; SDO1 yeast rescue: -0.11; Measles CPE: 10; ROMK mod: 2.8*; ROMK hit retest: 0.081

What do the screens show for `NC(=O)c1ccc(N2CCCCC2)c(N2C(=O)C3C4C=CC(C4)C3C2=O)c1` (configuration not stated)?
Insulin prom inh: 0; SDO1 yeast rescue: 1.9; Measles CPE: 20; ROMK mod: -0.023

What do the screens show for `CC(C)OC(=O)CSc1nnc(CNc2nc(-c3ccccc3)cs2)n1C`?
Insulin prom inh: -36; SDO1 yeast rescue: 0.05; Measles CPE: 6; ROMK mod: -2.7*; ROMK hit retest: 0.062*

What do the screens show for `COc1cc(S(=O)(=O)Nc2ccccc2C)ccc1Cl`?
Insulin prom inh: 12; SDO1 yeast rescue: -0.4; Measles CPE: 7; ROMK hit retest: 0.073

What do the screens show for `S=C(NC1CCCCC1)N1CCCCC1`?
ROMK mod: 1

Results for Cc1nn(C)cc1CN(C)C(=O)c1cc(-c2ccccc2)nc2ccc(Br)cc12 ?
ROMK mod: 0.039; ROMK hit retest: 0.058*

Results for CC(/C=N/NC(=O)c1n[nH]c2c1CCC2)=C\c1ccccc1 ?
Insulin prom inh: -58; SDO1 yeast rescue: -0.2; Measles CPE: 2; ROMK mod: 5.5*; ROMK hit retest: 0.09

How did O=C(Nc1cccc(S(=O)(=O)N2CCCCC2)c1)c1ccc2c(=O)n3c(nc2c1)CCCCC3 do in these assays?
SDO1 yeast rescue: 0.64; Measles CPE: 9; ROMK hit retest: 0.064*

What do the screens show for `OC(COCc1cccs1)CN1CCN(c2cccc(Cl)c2)CC1` (configuration not stated)?
Insulin prom inh: -16; SDO1 yeast rescue: -1.5; Measles CPE: 54*; ROMK mod: -2.6*; ROMK hit retest: 0.054*

What do the screens show for `COc1ccc2c(c1)c(C(O)CN1CCN(Cc3ccc4c(c3)OCO4)CC1)c(C)n2C` (configuration not stated)?
Insulin prom inh: -223; SDO1 yeast rescue: -0.39; Measles CPE: 11

How did O=C(/C=C/c1ccc(Br)cc1)N1CCN(c2cccc(C(F)(F)F)c2)CC1 do in these assays?
SDO1 yeast rescue: -1.2; Measles CPE: 21; ROMK hit retest: 0.077

What do the screens show for `CCOC(=O)c1cc(-c2ccccc2)sc1NC(=O)C(C)OC(=O)c1cccnc1OCC` (configuration not stated)?
SDO1 yeast rescue: 1.2; Measles CPE: 9

How did CCOc1cc(/C=N/n2cnnc2)cc(Br)c1O do in these assays?
Insulin prom inh: -11; SDO1 yeast rescue: 0.06; Measles CPE: 6; ROMK hit retest: 0.077

Results for Oc1cccc2ccc[n+](CC(O)Cn3c4ccccc4c4ccccc43)c12 (configuration not stated) ?
Insulin prom inh: -27; SDO1 yeast rescue: 0.6; Measles CPE: 15; ROMK mod: -0.38

What do the screens show for `CC(=O)c1sc(NC(=O)c2cc(=O)c3ccccc3o2)nc1C`?
ROMK mod: 2.9*; ROMK hit retest: 0.077

Results for O=C(NCCCc1ccccc1)c1cccc([N+](=O)[O-])c1 ?
Insulin prom inh: 10; SDO1 yeast rescue: -0.15; Measles CPE: 5; ROMK mod: -0.72

What do the screens show for `CCCn1c(N2CCN(C)CC2)nc2c1c(=O)[nH]c(=O)n2C`?
Insulin prom inh: 35; SDO1 yeast rescue: -0.06; Measles CPE: 16

What do the screens show for `Cc1cccc(N(C(=O)c2csnn2)C(C(=O)NC(C)(C)C)c2cccnc2)c1` (configuration not stated)?
Insulin prom inh: -4; ROMK mod: 2.2*; ROMK hit retest: 0.077

Results for CCOC(=O)c1cnc(-n2nc(C)cc2C)nc1NC1CCCCC1 ?
Insulin prom inh: 36; SDO1 yeast rescue: -3.3; Measles CPE: 11; ROMK mod: -4.7*; ROMK hit retest: 0.056*

What do the screens show for `CCN(CC)C(=O)CNC(=O)Cc1ccc(Cl)cc1`?
Insulin prom inh: -27; SDO1 yeast rescue: -0.64; Measles CPE: 4; ROMK mod: 0.035

Results for O=C(Nc1ccc(N2CCN(c3ncccc3C(F)(F)F)CC2)nc1)c1cccs1 ?
ROMK hit retest: 0.074

Results for Oc1ccc(N=Nc2cccc(Cl)c2)cc1C=Nc1ccc(N2CCOCC2)cc1 ?
SDO1 yeast rescue: -1.1; Measles CPE: 15

Results for Cc1ccc(C2=NOC(=O)/C2=C\c2ccc(C)o2)cc1 ?
ROMK mod: -3.7*; ROMK hit retest: 0.039*

Results for Cc1ccc(C)n1-c1ccc(-n2cnnn2)cc1 ?
Insulin prom inh: 11; SDO1 yeast rescue: 0.07; Measles CPE: 4; ROMK hit retest: 0.057*

What do the screens show for `N=C(N)SCc1cn(-c2ccccc2)nc1-c1ccc(Br)cc1`?
ROMK mod: -2.1*; ROMK hit retest: 0.055*

Results for CC1Cc2nc(SCC(=O)N3CCc4ccccc43)n(C)c(=O)c2S1 (configuration not stated) ?
Insulin prom inh: -18; SDO1 yeast rescue: -1.7; Measles CPE: 5

Results for CCOC(=O)c1oc2ccc(/C=N/O)c(Cl)c2c1C ?
ROMK mod: -0.11

What do the screens show for `CC(=O)N/N=C/c1cc(C(C)(C)C)cc(/C=N/NC(C)=O)c1O`?
ROMK mod: -3*; ROMK hit retest: 0.055*

What do the screens show for `NC(=O)C1c2ccccc2CSc2ccccc21` (configuration not stated)?
SDO1 yeast rescue: 0.3; Measles CPE: 7; ROMK mod: 0.057

What do the screens show for `N#Cc1c(Nc2ccc(Cl)cc2)s[nH]c1=O`?
ROMK mod: -12*; ROMK hit retest: 0.065*

How did COc1ccc2nc(C)cc(C(=O)O)c2c1 do in these assays?
SDO1 yeast rescue: 0.91; Measles CPE: 23

What do the screens show for `COc1ccc(C(c2nnnn2Cc2ccc(F)cc2)N2CCN(c3ccc(OC)cc3)CC2)cc1` (configuration not stated)?
SDO1 yeast rescue: -2.1; Measles CPE: 4; ROMK mod: -0.077

Compound activity from PubChem BioAssay.
